FEN1 inh-1: human FEN1 inhibition; 390,000 compounds, 0.35% hits; Potency, µM (doses to about 114 µM), usual class: inhibitors; Recombinant FEN1 flap cleavage, fluorescence, 15 min; P39748; also: nearly all actives have a fitted effect of over 65% in size
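Steps: FEN1 (10 nM) dispensed; compound added by pin tool; 15 min at room temperature; substrate added to 50 nM final; reads at 0 min and 15 min; data normalized and fitted (four-parameter Hill).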
POLI inh: DNA polymerase iota (human) inhibition | Pol iota fluorescent replication assay, 10 min | 390,000 compounds, 1% hits | Q9UNA4 | Potency, µM (series often up to 115 µM), actives largely listed as inhibitors
Target sequence (Q9UNA4 whole entry, looked up): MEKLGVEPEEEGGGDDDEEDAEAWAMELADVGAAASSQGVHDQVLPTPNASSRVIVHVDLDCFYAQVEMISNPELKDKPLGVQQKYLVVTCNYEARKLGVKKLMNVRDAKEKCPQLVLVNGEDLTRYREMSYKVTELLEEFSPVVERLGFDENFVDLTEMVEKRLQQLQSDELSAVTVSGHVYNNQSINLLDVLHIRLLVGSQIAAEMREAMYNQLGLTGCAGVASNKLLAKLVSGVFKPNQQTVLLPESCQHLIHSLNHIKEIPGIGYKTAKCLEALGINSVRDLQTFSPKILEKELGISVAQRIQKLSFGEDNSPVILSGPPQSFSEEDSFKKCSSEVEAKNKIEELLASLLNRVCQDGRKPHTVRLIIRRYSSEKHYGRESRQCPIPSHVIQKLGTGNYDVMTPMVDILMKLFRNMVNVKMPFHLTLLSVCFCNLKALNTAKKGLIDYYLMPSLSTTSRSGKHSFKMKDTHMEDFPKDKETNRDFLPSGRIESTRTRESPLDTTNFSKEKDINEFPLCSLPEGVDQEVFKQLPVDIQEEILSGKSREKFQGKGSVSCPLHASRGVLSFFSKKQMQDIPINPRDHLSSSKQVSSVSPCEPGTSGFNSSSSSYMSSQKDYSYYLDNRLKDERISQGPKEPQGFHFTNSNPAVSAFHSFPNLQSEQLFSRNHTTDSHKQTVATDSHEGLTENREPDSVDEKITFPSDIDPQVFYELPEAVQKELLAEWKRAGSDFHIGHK
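Pol iota at 10 nM preincubated 15 min with compounds at room temperature; reaction started with fluorescent substrate, 50 nM final. Fluorescence read kinetically at 0 and 10 min; buffer-only wells as negative control.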
Pol eta inh-1: inhibitors of human DNA polymerase eta; Q9Y253; recombinant Pol eta, fluorescent DNA replication assay; Potency, µM (highest dose often 114 µM), usual class: inhibitors; 390,000 compounds, 1.2% hits
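Fluorescent replication assay: 50 nM final substrate added after a 15 min room-temperature compound preincubation with 10 nM enzyme. Signal taken at 0 min and again at 10 min.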
POLK inh: inhibitors of human DNA polymerase kappa; purified Pol kappa, fluorescent DNA synthesis assay, 10 min; Potency, µM (series often up to 107 µM), most hits filed as inhibitors; 400,000 compounds, 0.53% hits; AID 588579
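Inhibition of 10 nM Pol kappa is measured by a fluorescent read-out at 0 and 10 min following addition of 50 nM substrate (final), with a 15-min room-temperature compound preincubation.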
Pol beta inh: DNA polymerase beta (human) inhibition; Pol beta primer extension/strand displacement, fluorescence kinetic; P06746; 340,000 compounds, 1.3% hits; Potency, µM (series often up to 114 µM), actives largely listed as inhibitors
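Curves were derived by four-parameter Hill fits of normalized qHTS data. The kinetic fluorescent primer-extension read was taken at 0 and 10 min after 50 nM substrate, following a 15 min room-temperature preincubation of 10 nM enzyme with compounds.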
WRN helicase inh-1: blocks human WRN helicase; AID 651768; Q14191; Potency, µM (titrated, usually from 114 µM), usual class: inhibitors; 360,000 compounds, 0.46% hits; WRN helicase unwinding, fluorescent forked duplex, kinetic; also: nearly all actives have a fitted effect of over 55% in size
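WRN at 20 nM final was preincubated with compound for 15 min at room temperature; reaction started with 100 nM forked duplex oligonucleotide carrying fluorophore and quencher plus 2 mM ATP (final). Unwinding followed kinetically by red fluorescence (ex 525/em 598 nm).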
Pol eta inh-2: confirmation of human DNA polymerase eta inhibitors; shares compounds with Pol eta inh-1; Pol eta primer extension, TAMRA/BHQ fluorescence, 10 min; Potency, µM, most hits filed as inhibitors; 2,600 compounds, 64% hits; AID 720502
FEN1 inh-2: FEN1 inhibition, cherry-pick retest; shares compounds with FEN1 inh-1; FEN1 flap cleavage, TAMRA/BHQ2 fluorogenic DNA substrate; Potency, µM, hits mostly inhibitors; 880 compounds, 79% hits; AID 720498; also: nearly all actives have a fitted effect of over 60% in size
WRN helicase inh-2: WRN helicase inhibition, cherry-pick retest; shares compounds with WRN helicase inh-1; WRN helicase DNA unwinding, fluorescence kinetic; Potency, µM (highest dose often 57.1 µM), usual class: inhibitors; 610 compounds, 63% hits; also: nearly all actives have a fitted effect of over 65% in size
TO displacement: counter-screen for WRN helicase inhibitors: DNA binding; 610 compounds, 10% hits; thiazole orange DNA binding displacement, fluorescence; Potency, µM (series often up to 57.1 µM), usual class: inhibitors; shares compounds with WRN helicase inh-1; AID 720499;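 also: drop in dye fluorescence marks compound binding to DNA; nearly all actives have a fitted effect of over 60% in size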
BLM counter: blocks human BLM helicase in WRN counterscreen; shares compounds with WRN helicase inh-1; Recombinant BLM helicase DNA unwinding, red fluorescence; Potency, µM (series often up to 57.1 µM), most hits filed as inhibitors; 610 compounds, 60% hits; AID 720503; also: nearly all actives have a fitted effect of over 60% in size
Hits are given with their value; [ ] = remark or other dose. This is a sample that favours compounds with a hit; in the whole collection about 2.4% have one here. Calls follow the shape of the dose curve; as a rule, active = well fitted curve in the direction sought with a large enough effect; inconclusive = small, poorly fitted or top-dose-only effect, or another doubt; inactive = no such curve, though single readings can be large; an effect the other way counts as inactive or inconclusive.

For CN(C)CCNC(=S)Nc1ccccc1Cl the results were FEN1 inh-1 inactive, POLI inh inactive, Pol eta inh-1 inactive, POLK inh inactive, Pol beta inh inactive and WRN helicase inh-1 inactive.
`Cc1ccc(N/N=C/C=C/c2ccco2)cc1` gave FEN1 inh-1 inactive, POLI inh inactive, Pol eta inh-1 inactive, POLK inh inactive and WRN helicase inh-1 inactive.
For CCOC(=O)C(O)(c1ccc(NC(=S)NC(=O)c2ccc(Cl)cc2Cl)c(C)c1)C(F)(F)F (centres undefined) the results were FEN1 inh-1 inactive, POLI inh inactive, Pol eta inh-1 inactive, POLK inh inactive, Pol beta inh inactive and WRN helicase inh-1 inactive.
Screening N[C@@H](Cc1cc(I)c(O)c(I)c1)C(=O)O returned FEN1 inh-1 7.9µM, POLI inh 32µM, Pol eta inh-1 40µM, POLK inh 50µM, Pol beta inh inactive, WRN helicase inh-1 inconclusive, Pol eta inh-2 30 and FEN1 inh-2 60.
CCCCn1c(N)c(C(=O)NCc2cccs2)c2nc3ccccc3nc21 was read as FEN1 inh-1 inactive, POLI inh inconclusive, Pol eta inh-1 inactive, POLK inh inactive, Pol beta inh inactive and WRN helicase inh-1 inactive.
Screening O=c1ccc2cc(O[C@@H]3O[C@H](CO)[C@@H](O)[C@H](O)[C@H]3O)c(O)cc2o1 returned FEN1 inh-1 inactive, POLI inh inactive, Pol eta inh-1 inactive, POLK inh inactive and WRN helicase inh-1 inactive.
Screening COc1ccc(N2C(=O)NC(=O)/C(=C/c3ccc([N+](=O)[O-])s3)C2=O)cc1 returned FEN1 inh-1 inconclusive, POLI inh inactive, Pol eta inh-1 8.9µM, POLK inh 18µM, Pol beta inh inconclusive, WRN helicase inh-1 50µM, Pol eta inh-2 30, FEN1 inh-2 19, WRN helicase inh-2 19µM, TO displacement inconclusive and BLM counter 22µM.
For C[C@]12CCC3C(C1CCC2=O)[C@H](O)C[C@H]1C[C@@H](O)CC[C@]31C (some centres undefined) the results were FEN1 inh-1 inactive, POLI inh inactive, Pol eta inh-1 inactive, POLK inh inactive and WRN helicase inh-1 inactive.
Screening COc1ccc(N2C(=O)NC(=O)/C(=C\c3ccc([N+](=O)[O-])s3)C2=O)cc1 returned FEN1 inh-1 inconclusive, POLI inh inconclusive, Pol eta inh-1 18µM, POLK inh 50µM, Pol beta inh inconclusive, WRN helicase inh-1 25µM, Pol eta inh-2 27, FEN1 inh-2 9.5, WRN helicase inh-2 22µM, TO displacement inactive and BLM counter inactive.
Screening Cn1c(O)c(/C=C2\C=c3ccccc3=NC2=O)c(=O)n(C)c1=O returned FEN1 inh-1 inactive, POLI inh inconclusive, Pol eta inh-1 inactive, POLK inh inactive, Pol beta inh inactive and WRN helicase inh-1 inactive.
Cc1ccccc1N1C(=O)NC(=O)/C(=C\c2ccc3c(c2)CCCN3Cc2ccccc2)C1=O was read as FEN1 inh-1 inactive, POLI inh inconclusive, Pol eta inh-1 20µM, POLK inh inactive, Pol beta inh 25µM, WRN helicase inh-1 13µM, Pol eta inh-2 inconclusive, WRN helicase inh-2 inconclusive, TO displacement inactive and BLM counter 24µM.
Screening CCCNC(=O)c1c(N)n(CC2CCCO2)c2nc3ccccc3nc12 (centres undefined) returned FEN1 inh-1 inconclusive, POLI inh inactive, Pol eta inh-1 inactive, POLK inh inactive, Pol beta inh inactive and WRN helicase inh-1 inactive.
`C=CCN1C(=O)/C(=C/c2cccs2)C(=O)NC1=S` gave FEN1 inh-1 inactive, POLI inh inconclusive, Pol eta inh-1 inconclusive, POLK inh inactive, Pol beta inh 79µM, WRN helicase inh-1 0.47µM, Pol eta inh-2 inconclusive, WRN helicase inh-2 inactive, TO displacement inactive and BLM counter inconclusive.
`C[C@]12C=CC(=O)C=C1CCC1C2=CC[C@]2(C)[C@@H](C(=O)CN3CCN(c4cc(N5CCCC5)nc(N5CCCC5)n4)CC3)CC[C@@H]12` (some centres undefined) gave POLI inh inactive, Pol eta inh-1 inconclusive and Pol beta inh inactive.
`COc1cccc(N2C(=O)NC(=O)/C(=C/c3ccc([N+](=O)[O-])s3)C2=O)c1` gave FEN1 inh-1 40µM, POLI inh inconclusive, Pol eta inh-1 14µM, POLK inh 32µM, Pol beta inh inconclusive, WRN helicase inh-1 35µM, Pol eta inh-2 27 and FEN1 inh-2 15.
Cc1cc(C=C(C#N)C#N)ccc1N1CCCC1 was read as FEN1 inh-1 inconclusive, POLI inh 89µM, Pol eta inh-1 inactive, POLK inh inactive, Pol beta inh inactive, WRN helicase inh-1 inactive and FEN1 inh-2 76.
Screening COc1ccc2c(c1O)[C@]13CCN(C)[C@H](C2)[C@@H]1CCC(=O)C3 returned FEN1 inh-1 inactive, POLI inh inactive, Pol eta inh-1 inconclusive, POLK inh inactive, Pol beta inh inactive and WRN helicase inh-1 inactive.
Screening CCCc1cc(=O)oc2cc(OCC(=O)N3CCN(Cc4ccc5c(c4)OCO5)CC3)ccc12 returned FEN1 inh-1 inactive, POLI inh inactive, Pol eta inh-1 inactive, POLK inh inactive, Pol beta inh inactive and WRN helicase inh-1 inactive.
Screening COc1ccccc1N1C(=O)NC(=O)/C(=C/c2ccc([N+](=O)[O-])s2)C1=O returned FEN1 inh-1 45µM, POLI inh inconclusive, Pol eta inh-1 18µM, POLK inh 40µM, Pol beta inh inconclusive, WRN helicase inh-1 35µM, Pol eta inh-2 38 and FEN1 inh-2 11.
For NCCc1cc(O)c(O)cc1O the results were FEN1 inh-1 25µM, POLI inh 1.4µM, Pol eta inh-1 56µM, POLK inh 0.71µM, WRN helicase inh-1 inconclusive, Pol eta inh-2 67 and FEN1 inh-2 inconclusive.
`Cn1cccc1/C=C1\C(=O)NC(=O)N(Cc2ccccc2Cl)C1=O` gave FEN1 inh-1 inconclusive, POLI inh 20µM, Pol eta inh-1 28µM, POLK inh 32µM, Pol beta inh inactive, WRN helicase inh-1 40µM, Pol eta inh-2 67, WRN helicase inh-2 inconclusive, TO displacement inactive and BLM counter 17µM.
